This is a sample that favours compounds with a hit; in the whole collection about 2.5% have one here.
POLB inh – blocks human DNA polymerase beta activity; P06746; Pol beta primer extension/strand displacement, fluorescence kinetic; Potency, µM (titrated, usually from 114 µM), for inactives: top-dose activity change, negative = inhibition, actives largely listed as inhibitors; 340,000 tested, 1.3% active; note: % is set by controls: 0 for no effect and ±100 for the full control effect
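Kinetic readout of DNA synthesis with strand displacement by Pol beta. Compound and 10 nM enzyme sit 15 min at room temperature; 50 nM substrate starts the reaction, read immediately and at 10 min.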
POLH inh – inhibitors of human DNA polymerase eta; Q9Y253; recombinant Pol eta, fluorescent DNA replication assay; Potency, µM (top dose mostly 114 µM), inactives show top-dose activity change, negative = inhibition, actives largely listed as inhibitors; 390,000 tested, 1.2% active; AID 588591; note: % is set by controls: 0 for no effect and ±100 for the full control effect
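Fluorescent replication assay: 50 nM final substrate added after a 15 min room-temperature compound preincubation with 10 nM enzyme. Signal taken at 0 min and again at 10 min.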
L3MBTL1 inh – blocks human L3MBTL1; Q9Y468; AlphaScreen L3MBTL1–H3K9me1 peptide binding; 230,000 tested, 0.66% active; Potency, µM (series often up to 57.1 µM), inactives show at the highest dose activity, negative = inhibition, hits mostly inhibitors; AID 485360; note: % is set by controls: 0 for no effect and ±100 for the full control effect; nearly all actives have a fitted effect of over 60% in size
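AlphaScreen assay: L3MBTL1 (50 nM final) was preincubated 30 min at room temperature with biotinylated H3(1-15)K9me1 peptide (75 nM final), then 30 min with library compounds; streptavidin donor and nickel chelate acceptor beads (10 ug/mL final) added, 30 min dark.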
Pol iota inh – inhibitors of human DNA polymerase iota | 390,000 tested, 1% active | Q9UNA4 | Potency, µM (highest dose often 115 µM), for the others: at the top dose activity, negative = inhibition, most hits filed as inhibitors | Pol iota fluorescent replication assay, 10 min
Target sequence (Q9UNA4 whole entry, looked up): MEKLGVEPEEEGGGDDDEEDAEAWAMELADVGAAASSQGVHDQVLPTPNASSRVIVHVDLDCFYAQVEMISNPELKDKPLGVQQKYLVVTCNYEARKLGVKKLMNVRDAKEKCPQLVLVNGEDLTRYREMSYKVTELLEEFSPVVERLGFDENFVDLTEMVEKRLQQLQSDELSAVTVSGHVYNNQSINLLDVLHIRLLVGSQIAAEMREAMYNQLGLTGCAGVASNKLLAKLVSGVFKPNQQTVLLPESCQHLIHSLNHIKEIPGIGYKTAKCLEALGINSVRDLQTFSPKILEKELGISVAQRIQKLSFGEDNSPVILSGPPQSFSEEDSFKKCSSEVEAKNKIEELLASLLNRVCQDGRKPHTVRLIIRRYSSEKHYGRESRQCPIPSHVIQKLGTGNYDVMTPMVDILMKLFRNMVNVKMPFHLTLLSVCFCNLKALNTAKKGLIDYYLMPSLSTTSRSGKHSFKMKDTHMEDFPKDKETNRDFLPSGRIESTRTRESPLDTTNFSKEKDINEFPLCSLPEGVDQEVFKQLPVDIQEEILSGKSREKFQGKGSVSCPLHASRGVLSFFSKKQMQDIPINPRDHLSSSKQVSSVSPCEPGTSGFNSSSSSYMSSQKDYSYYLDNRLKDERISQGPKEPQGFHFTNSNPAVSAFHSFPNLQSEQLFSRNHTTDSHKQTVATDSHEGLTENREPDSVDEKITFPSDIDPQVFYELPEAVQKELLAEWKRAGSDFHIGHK
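Pol iota at 10 nM preincubated 15 min with compounds at room temperature; reaction started with fluorescent substrate, 50 nM final. Fluorescence read kinetically at 0 and 10 min; buffer-only wells as negative control.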
POLK inh – inhibitors of human DNA polymerase kappa | purified Pol kappa, fluorescent DNA synthesis assay, 10 min | Potency, µM (highest dose often 107 µM), inactives show at the top dose activity, negative = inhibition, most hits filed as inhibitors | 400,000 tested, 0.53% active; note: % is set by controls: 0 for no effect and ±100 for the full control effect
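Kinetic fluorescence readout at 0 and 10 min followed reaction start with substrate at 50 nM final. Beforehand, enzyme (10 nM Pol kappa) stood 15 min with compound at room temperature; buffer-only wells were negative controls.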
APEX1 inh – inhibitors of human APE1 endonuclease; 350,000 tested, 0.35% active; AID 2517; recombinant APE1, TAMRA/BHQ-2 abasic DNA cleavage fluorescence; Potency, µM (highest dose often 65.8 µM), without a hit: at the highest dose activity change, negative = inhibition, most hits filed as inhibitors;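 note: plate controls were vehicle for no effect and reference inhibitor for full effect; nearly all actives have a fitted effect of over 55% in size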
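Endonuclease cleavage of a quenched abasic-site DNA duplex (50 nM) by APE1 (0.75 nM) was tracked by TAMRA dequenching. Compounds were preincubated with enzyme 15 min at room temperature; data normalized to buffer-only and DMSO wells plus NSC13755 control.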
* hit, by the source's call; ? = inconclusive; · = no result given; [ ] = another dose, or the depositor's remark. Calls come from the whole dose curve; as a rule, active = well fitted curve in the direction sought with a large enough effect; inconclusive = small, poorly fitted or top-dose-only effect, or another doubt; inactive = no such curve, though single readings can be large; an effect the other way counts as inactive or inconclusive. Potency is the fitted concentration of half-maximal effect.

SMILES	POLB inh	POLH inh	L3MBTL1 inh	Pol iota inh	POLK inh	APEX1 inh
CCOc1cc(/C=C2\SC(=S)N(NC(=O)c3cccnc3)C2=O)ccc1O	?	?	-23%	28µM*	-31%	?
C[n+]1ccnc2cc(Cl)ccc21	·	·	·	?	-64%	·
O=C(O)C(CCCCNS(=O)(=O)c1ccc(F)cc1)NS(=O)(=O)c1ccc(F)cc1 (configuration not stated)	?	?	·	24%	-20%	18%
CCC1=C(c2ccc(C)cc2)S(=O)(=O)N=C1N1CCC(C(=O)N2CCCCC2)CC1	6%	·	·	-14%	-9%	·
O=C(Nc1cccc([N+](=O)[O-])c1)c1ccc2ccccc2c1O	40µM*	-3%	-28%	2%	-12%	-5%
CN(CC(=O)Nc1ccccc1C(F)(F)F)C(=O)c1cccc(-n2cccc2)c1	·	?	?	?	-12%	39%
O=C(NCc1ccccn1)Nc1cc(Cl)ccc1Cl	-20%	-17%	·	27%	8%	-28%
CCCC(=O)OCC1CN(Cc2ccco2)S(=O)(=O)c2c(F)cccc2O1 (configuration not stated)	·	-1%	·	71µM*	-29%	·
CC1OC(OC2C(Oc3c(-c4ccc(O)cc4)oc4cc(O)cc(O)c4c3=O)OC(COC3O[C@@H](C)[C@H](O)[C@@H](O)C3O)C(O)C2O)C(O)C(O)C1O (some centres not stated)	·	-14%	6%	5%	-3%	14%
O=C(N/N=C/c1ccc(-c2cccc([N+](=O)[O-])c2)o1)c1ccccc1O	?	50µM*	-1%	48%	6%	-2%
COC(=O)c1cc(NS(=O)(=O)c2cccs2)cc(NS(=O)(=O)c2cccs2)c1	·	-17%	1%	42%	-4%	6%
O=C(NCc1ccco1)c1cc2nc(-c3ccc4c(c3)OCO4)cc(C(F)(F)F)n2n1	79µM*	7%	7%	-5%	-30%	8%
Cc1cccc(S(=O)(=O)Nc2cccc3c2C(=O)c2ccccc2-3)c1	-12%	-21%	-5%	19%	-13%	-11%
O=C1CCc2cc(S(=O)(=O)NC3CCCCC3)cc3c2N1CC3	·	?	?	50µM*	-1%	-10%
N=C1C(c2nc3ccccc3[nH]2)=C(O)CN1c1ccc(CC(=O)O)cc1	-17%	79µM*	·	?	-12%	-5%
C=CCn1c(SCC(N)=O)nc2scc(-c3ccc(C)o3)c2c1=O	19%	13%	-5%	-6%	-13%[60.1 µM]	2%
Cc1nc2scc(C)n2c(=O)c1S(=O)(=O)Nc1ccc(N2CCN(S(C)(=O)=O)CC2)cc1	?	?	·	50µM*	-11%	8%
Cc1ccsc1/C=N/n1c(-c2ccccn2)n[nH]c1=S	1%	-19%	32µM*	149%	-3%	1%
O=C(Nc1ccc(N2CCOCC2)cc1)c1ccc2nc(-c3ccco3)c(-c3ccco3)nc2c1	0%	-14%	-7%	-5%	-25%	-6%
CN(C)c1ccc(N=Nc2ccc(S(N)(=O)=O)cc2)cc1	?	?	·	20µM*	-36%	32%
C=CCn1c(SC)nccc1=O	·	-17%	·	-2%	9%	·
NS(=O)(=O)c1ccc(-c2ccc(/C=C3\NC(=S)NC3=O)o2)cc1	11%	79µM*	13µM*	10µM*	50µM*	-15%
COC(=O)COc1c(Cl)cc(C(c2c(C)[nH][nH]c2=O)c2c(C)[nH][nH]c2=O)cc1OC	-1%	-2%	·	?	-1%	-8%
O=C(C1CCN(S(=O)(=O)c2cnc[nH]2)CC1)N1CCN(c2ccc([N+](=O)[O-])cc2)CC1	22%	-16%	·	35%	-3%	14%
CC(C)(C)OC(=O)NC(Cc1ccccc1)C(=O)N1CCCC1C(=O)O (configuration not stated)	13%	-5%	·	28%	7%	6%
SMILES	POLB inh	POLH inh	L3MBTL1 inh	Pol iota inh	POLK inh	APEX1 inh
S=c1[nH]c(=S)c2[nH]cnc2[nH]1	·	·	·	79µM*	-11%	·
CN(C)CCCNc1cc(O)c2ncccc2c1	·	-5%	?	6.3µM*	-13%	34%
CC(=O)C1=C(O)C(=O)N(CCc2c[nH]c3ccccc23)C1c1ccco1 (configuration not stated)	32µM*	-16%	·	?	-11%	1%
C=CCn1cccc(/C=C/C(=O)c2ccc(C(C)(C)C)cc2)c1=S	0%	?	28µM*	?	-19%	-3%
COc1cc(/C=C2/SC(=S)N(c3c(C)n(C)n(-c4ccccc4)c3=O)C2=O)ccc1O	28µM*	?	-7%	28µM*	-22%	-10%
O=C(O)CCc1ccc(-c2ccc(F)cc2)n1Cc1ccco1	-24%	-10%	-4%	-15%	-12%	-3%
CC(C)CNC(=O)COC(=O)c1c2c(nc3ccccc13)CCC2	40µM*	?	·	?	-33%	42%
COc1cccc(C=Nc2cc(C(C)C)c(O)cc2C)c1O	·	-6%	·	?	-13%	·
Cc1cc(/C=N/NC(=O)COc2cccc3cccnc23)c(C)n1-c1ccc(O)cc1	2%	-1%	-3%	10%	-11%	0%
COc1cccc(-c2coc3c(C)c4oc(=O)c(CC(=O)O)c(C)c4cc23)c1	-2%	-23%	·	97%	-10%	75%
Cc1nc(Nc2cnc(/C=C/c3cc(C(=O)Nc4cccc(C(F)(F)F)c4)ccc3C)cn2)cc(N2CCNCC2)n1	40µM*	40µM*	-3%	-6%	-5%	?
O=c1cc(O)c2sc(Nc3ccc(F)c(Cl)c3)nc2[nH]1	56µM*	-12%	·	43%	-2%	-6%
COc1ccc(/C=C2\SC(=S)N(CCC(=O)Nc3cccc(C(=O)O)c3)C2=O)cc1	?	?	-5%	-6%	-3%	-13%
O=C(CSc1nnc(SCC(=O)c2ccco2)s1)c1ccco1	32µM*	16µM*	?	?	?	-13%
O=C(COc1ccccc1C(=O)Nc1ccccc1)NC1CCCCC1	·	·	·	8%	5%	·
C=CCn1c(C)cc(C(=O)Cn2c(C(C)O)nc3ccccc32)c1C (configuration not stated)	61%	-19%	-4%	137%	-1%	1%
C#CCOCCOCCOCCNc1nc(N2CCN(C(=O)CCCCCCCCCCNC(=O)[C@H](CCCCN)n3cc(CCO)nn3)CC2)nc(N2CCN(C(=O)CCCCCCCCCCNC(=O)[C@H](CCCN=C(N)N)n3cc(C[C@@H](C)CC)nn3)CC2)n1	·	79µM*	-5%	?	?	?
O=C(CNS(=O)(=O)c1c(Cl)cccc1Cl)OCC(=O)c1ccc[nH]1	?	45µM*	-23%	16µM*	?	7%
CCc1nn(CC(=O)NCCCN(CC)CC)c(=O)c2cc3sc(C)cc3n12	27%	-19%	·	54%	-11%	-3%

From PubChem BioAssay
